Data as given in PubChem BioAssay AID1159580 (chemical genetic matrix, 2015).
Out of some 5,500 compounds screened, about 2,000 (36%) were called active. Inconclusive results (about 18%) are left out. No stated cut-off is given here; in the data, active means normalized growth mostly below about 0.91 (no sharp cut-off); inconclusive means no clear call, values can overlap the other calls; inactive means mostly above about 0.92. Some of the results follow.

Test: chemical genetic growth profiling, strain panel (AID 1159580);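 further: tested at 20 µM; growth read once vehicle control cultures reached saturation at 30 °C; 1 = growth at the plate median or of vehicle wells; lower values mean less growth of the strain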
Conditions: S. cerevisiae deletion strains, growth OD
[1] = locus YGR078C, strain PAC10, hits give low values
[2] = locus YMR263W, strain SAP30, hits give low values
[3] = locus YNL128W, strain TEP1, hits give low values
[4] = locus YPL055C, strain LGE1, hits give low values
[5] = locus YPL241C, strain CIN2, hits give low values

Measured: normalized growth

N#CC(C#N)=CNc1cccc(N)n1
inactive: locus YAL013W, strain DEP1, hits give low values 0.995 | locus YBR229C, strain ROT2, hits give low values 1.01 | locus YCL061C, strain MRC1, hits give low values 1.04 | locus YDL101C, strain DUN1, hits give low values 1.05 | locus YDL134C, strain PPH21, hits give low values 1.01 | locus YDR150W, strain NUM1, hits give low values 1.07 | locus YEL061C, strain CIN8, hits give low values 1 | [1] 1.02 | locus YGR229C, strain SMI1, hits give low values 1.02 | locus YHR030C, strain SLT2, hits give low values 1.05 | locus YHR087W, strain rtc3, hits give low values 0.968 | locus YJR043C, strain POL32, hits give low values 1.03 | locus YJR075W, strain HOC1, hits give low values 1.05 | locus YLR039C, strain RIC1, hits give low values 1.05 | locus YLR058C, strain SHM2 (second series), hits give low values 0.992 | locus YLR085C, strain ARP6, hits give low values 1.03 | locus YLR262C, strain YPT6, hits give low values 1 | locus YML094W, strain GIM5, hits give low values 0.991 | locus YMR219W, strain ESC1, hits give low values 1 | [2] 1.05 | [3] 1 | locus YNL153C, strain GIM3, hits give low values 1.02 | locus YNL298W, strain CLA4 (second series), hits give low values 1.01 | locus YNL322C, strain KRE1, hits give low values 1.01 | locus YNR030W, strain Alg12, hits give low values 1 | [4] 0.996 | [5] 1 | locus YPR135W, strain CTF4, hits give low values 1.07

CC(N)C1CCC(C(=O)Nc2ccncc2)CC1 (configuration not stated)
inactive: locus YAL040C, strain CLN3, hits give low values 0.989 | locus YCL061C, strain MRC1 (second series), hits give low values 1 | locus YDR363W, strain ESC2, hits give low values 0.985 | locus YER002W, strain NOP16, hits give low values 0.987 | [1] 1.02 | [2] 1 | locus YMR307W, strain GAS1, hits give low values 1.02 | [3] 1.01 | locus YNL175C, strain NOP13, hits give low values 0.992 | locus YNL197C, strain WHI3, hits give low values 0.99 | locus YNL224C, strain SQS1, hits give low values 0.993 | locus YOR083W, strain WHI5 (second series), hits give low values 1.05 | [4] 0.987 | [5] 0.996
